This passage reports growth inhibition results from PubChem BioAssay (NCI).

A short description of test [1]: NCI Yeast Anticancer Drug Screen. Data for the rad50 strain (AID 155).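 Also: 0% = growth of vehicle-only cultures of the same strain.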 To be noted: S. cerevisiae rad50 strain growth inhibition, stronger effect = higher value; at 50.0 µM unless noted. In short, it runs like this: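 DNA repair mutant yeast, compound exposure, growth read-out; inhibition is taken relative to vehicle.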
A short description of test [2]: NCI Yeast Anticancer Drug Screen. Data for the mec2-1 strain (AID 157). The following applies: S. cerevisiae mec2-1 strain, stronger effect = higher value; at 50.0 µM unless noted. The essentials: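 Mutant yeast (mec2-1) grown with compound; growth inhibition relative to vehicle control reported.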
Test [3] in a line: NCI Yeast Anticancer Drug Screen. Data for the sgs1 mgt1 strain (AID 161).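 Also: 0% = growth of cultures given vehicle only.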 To be noted: S. cerevisiae sgs1 mgt1 strain, stronger effect = higher value; at 50.0 µM unless noted. The essentials:
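This yeast growth screen uses a strain with defined DNA-repair lesions; compound-treated growth is compared with vehicle-treated growth.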

Test [4] in a line: NCI Yeast Anticancer Drug Screen. Data for the cln2 rad14 strain (AID 165).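 Also: 0% = growth equal to vehicle treated cultures.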 To be noted: S. cerevisiae cln2 rad14 strain, stronger effect = higher value; at 50.0 µM unless noted. The essentials:
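Readout is yeast growth inhibition versus vehicle-treated controls, using a strain with cln2 and rad14 alterations exposed to compound.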

Test [5] in a line: NCI Yeast Anticancer Drug Screen. Data for the bub3 strain (AID 167). The following applies: S. cerevisiae bub3 mutant strain, stronger effect = higher value; at 50.0 µM unless noted. The essentials:
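In this screen, a yeast mutant lacking normal mitotic checkpoint function is challenged with compound. Relative growth versus vehicle gives the inhibition value.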

A short description of test [6]: NCI Yeast Anticancer Drug Screen. Data for the mlh1 rad18 strain (AID 175). To be noted: S. cerevisiae mlh1 rad18 strain growth inhibition, stronger effect = higher value; at 50.0 µM unless noted. In short, it runs like this: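 Genetically defined yeast (DNA repair-deficient) exposed to compounds; growth inhibition determined relative to vehicle.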

Several values for one entry are separate records, joined by “and”; a condition that tells them apart may be missing. Identical values can stand only once. The panel holds about 79,000 compounds, 15% with a hit somewhere; the sample as a whole holds those more often. Unmarked numbers belong to inactive results. Activity calls are given as the source filed them. Rule as the data show it: active = growth inhibition above about 70%; inactive = the rest.

For `CN1CCN(C(=S)N(C)C(=O)c2ccco2)CC1`, the growth inhibition in test [1] is -37.8%; in test [2], -36.9%; in test [3], -48.9%; in test [4], -8.85%; in test [5], -44.4%; in test [6], -40.1%.
As for `CC(=O)O/N=C(\C(c1ccccc1)c1ccccc1)C1c2ccccc2-c2ccccc21`, the growth inhibition in test [1] is 91.3% (active); in test [2], 88.7% (active); in test [3] it was 96.9% (active); in test [4], 91.2% (active); in test [5], 64.8%; in test [6], 96.2% (active).
`CC1OC(O)C(O)C(O)C1O` (centres undefined): the growth inhibition is -19.3% and 13.9% in test [1]; -11.7% and 6.25% in test [2]; -43.6% and 31% in test [3]; -65.2% and 34.1% in test [4]; -39.3% and 27.2% in test [5]; -28.6% and 25.6% in test [6].
On to `c1ccc(CNCCNCc2ccccc2)cc1`, for which the growth inhibition in test [1] was 0.3% and 58.3%; in test [2] it was 4.75% and -16.4%; in test [3] it was 14.4% and 50.9%; in test [4], -56.7% and -11.3%; in test [5], -11.7% and 0.05%; in test [6], -5.35% and 46%.
As for `O=C(O)C(C(=O)N(c1ccccc1)c1ccccc1)c1ccccc1` (centres undefined), the growth inhibition is 9.8% in test [1]; -1.05% in test [2]; 21.5% in test [3]; -51.9% in test [4]; 18.7% in test [5]; 9.75% in test [6].
As for `CCCC(=O)OC1CC(n2cc(F)c(=O)[nH]c2=O)OC1CO` (centres undefined), the growth inhibition was 8.6% in test [1]; 0.45% in test [2]; 11.6% in test [3]; 2.55% in test [4]; 7.85% in test [5]; -28.6% in test [6].
For the compound `COc1ccccc1OC(=O)c1ccc(Cl)cc1`, the growth inhibition in test [1] was 2.2%; in test [2], -17.6%; in test [3], 18.7%; in test [4], -63.9%; in test [5] it was 1.35%; in test [6], 0.75%.
As for `CSc1cc(Cl)c(C(=O)Nc2ccccc2)cc1S(=O)(=O)n1cc[nH]c1=O`, the growth inhibition in test [1] was 0.2%; in test [2], -10.6%; in test [3] it was -6.35%; in test [4] it was -8.95%; in test [5], -1.35%; in test [6], 8.05%.
For the compound `COC(=O)CC1(C(=O)OC)NC(=O)c2cc(OC)c(Cl)cc2N1` (centres undefined), the growth inhibition in test [1] is -4.2%; in test [2] it was 7.6%; in test [3] it was -7.1%; in test [4], 13.6%; in test [5], -4.9%; in test [6], -19.6%.
On to `NC(CC(=O)c1ccccc1NC=O)C(=O)O` (centres undefined), for which the growth inhibition in test [1] is 8.85%; in test [2], -1.4%; in test [3], -9.95%; in test [4] it was -48.6%; in test [5], -0.95%; in test [6] it was 3.25%.
On to `CCN(CC)C/C(C)=C(/c1ccccc1)c1ccccc1S(N)(=O)=O`, for which the growth inhibition is 5.8% in test [1]; 4.15% in test [2]; -1.5% in test [3]; -30.6% in test [4]; 1.15% in test [5]; 9.65% in test [6].
Regarding `O=C(CI)NCc1cn(C2CC(O)C(CO)O2)c(=O)[nH]c1=O` (centres undefined), the growth inhibition in test [1] was 4.9%; in test [2], 3.85%; in test [3], 5.85%; in test [4], 19.8%; in test [5], 1.15%; in test [6], 3.3%.
As for `Cc1ccc(S(=O)(=O)OC2CCSCC2)cc1`, the growth inhibition in test [1] was -5.25%; in test [2], -10.3%; in test [3], 7.7%; in test [4], -11.9%; in test [5] it was 7.05%; in test [6], -4.8%.
With `C/C(CC1(O)C(=O)Nc2ccccc21)=N\O` (centres undefined), the growth inhibition was -1.95% and -34.7% in test [1]; -8.5% and -46.1% in test [2]; -30.6% in test [3]; 8.6% in test [4]; -16.2% in test [5]; 6.55% and -10% in test [6].
For `Cc1no[n+]([O-])c1/C=N/NS(=O)(=O)c1ccccc1`, the growth inhibition was 2.25% in test [1]; -17.6% in test [2]; -12.9% in test [3]; -6.05% in test [4]; -2.7% in test [5]; -23.1% in test [6].
In the case of `C#CCN(Cc1ccc2nc(-c3ccccc3)c(Cl)nc2c1)c1cc(OC)c(OC)c(OC)c1`, the growth inhibition in test [1] was 14.8%; in test [2], -12.6%; in test [3], -16.9%; in test [4], -23.4%; in test [5], -26.1%; in test [6], 4.75%.
For `O=[N+]([O-])c1cccc(Nc2nc(Cl)nc(Cl)n2)c1`, the growth inhibition in test [1] is -0.65%; in test [2], 21%; in test [3] it was 5.25%; in test [4] it was -8.25%; in test [5], -18.8%; in test [6], -14.5%.
Take `CC(=O)C[n+]1cccc(Br)c1`: the growth inhibition in test [1] is -6.7%; in test [2], 8.7%; in test [3] it was 10.2%; in test [4], -8.15%; in test [5], 9.5%; in test [6], -5.9%.
For `CC(C)NC(=O)OCc1c(COC(=O)NC(C)C)c(-c2ccccc2)n(C)c1-c1ccccc1`, the growth inhibition in test [1] is 12.6%; in test [2] it was 2.05%; in test [3], 6.05%; in test [4] it was -5.7%; in test [5] it was 1.85%; in test [6], 32.8%.
